Measured values published in PubChem BioAssay AID1903 (Southern Research Specialized Biocontainment Screening …, 2009).
Where “and” joins values, the source holds several entries; their conditions need not be identical. Equal values may be shown once. The campaign covered roughly 310,000 compounds. About 1,200 (0.39%) were called active. No rule for the calls is given here. A selection follows. Results with a measured potency or affinity are listed apart.

The compounds below were run against Large T antigen (Simian virus 40) (UniProt P03070) (assay: SV40 large T antigen inhibitors, biochemical (AID 1903)). Settings: SV40 large T antigen ATPase/helicase inhibition assay; at 20 µM; active compounds read high.
Large T antigen (Simian virus 40), sequence (P03070 whole entry, looked up): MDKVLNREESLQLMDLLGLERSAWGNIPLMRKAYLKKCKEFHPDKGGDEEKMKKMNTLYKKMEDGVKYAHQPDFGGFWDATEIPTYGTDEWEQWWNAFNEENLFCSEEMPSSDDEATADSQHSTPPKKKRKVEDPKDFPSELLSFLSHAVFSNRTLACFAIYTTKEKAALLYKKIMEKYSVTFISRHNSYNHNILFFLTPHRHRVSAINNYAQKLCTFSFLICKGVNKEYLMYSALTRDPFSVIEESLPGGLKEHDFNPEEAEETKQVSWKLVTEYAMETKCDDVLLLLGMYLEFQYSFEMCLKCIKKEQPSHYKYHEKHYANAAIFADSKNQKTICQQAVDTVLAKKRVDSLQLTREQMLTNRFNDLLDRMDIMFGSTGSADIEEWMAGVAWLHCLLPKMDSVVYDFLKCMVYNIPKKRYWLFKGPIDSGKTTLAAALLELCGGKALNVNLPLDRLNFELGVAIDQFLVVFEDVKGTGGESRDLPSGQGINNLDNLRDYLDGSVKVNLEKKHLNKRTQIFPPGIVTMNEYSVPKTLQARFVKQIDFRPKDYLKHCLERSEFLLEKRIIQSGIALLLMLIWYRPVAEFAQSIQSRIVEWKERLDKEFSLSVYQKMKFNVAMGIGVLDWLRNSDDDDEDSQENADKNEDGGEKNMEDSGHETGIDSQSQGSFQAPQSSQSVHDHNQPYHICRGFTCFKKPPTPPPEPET

inhibition, inactive:
CN(CC(=O)Nc1ccc(Cl)c(C(F)(F)F)c1)C(=O)C1CCC1 17.7%, Cc1ccsc1/C=N/N=C/c1sccc1C -8.78%, Cc1ccc(N=Cc2sccc2C)cc1C 3.36%, Cn1c(N)c(S(=O)(=O)N2CCCC2)c(=O)n(C)c1=O 8.94%, CCOc1ccccc1NC(=O)C1CCN(c2ccc(S(=O)(=O)N3CCCC3)cc2)CC1 5.71%, NC(=O)c1cc2cc(Br)ccc2oc1=NCc1ccccc1 -0.91%, CC(=NCc1ccccc1)C1=C(O)COC1=O 5.76%, O=C(CCSc1ccc(Cl)cc1)N1CCN(c2ncccn2)CC1 0.35%, CCn1cc(CN2CCC(C(=O)Nc3ccc(Oc4ccccc4F)cc3)CC2)c(C)n1 10.4%, CCCC(=O)Oc1ccc2c(C)cc(=O)oc2c1 18.6%, COc1ccc2c(COC(=O)CCS(=O)(=O)c3ccc(C)cc3)cc(=O)oc2c1 6.52%, COc1cc(C(C)=O)ccc1OCC(O)CN1CCN(c2c(C)cccc2C)CC1 (configuration not stated) -5.73%, OCCOc1ccc(C2=NCCO2)cc1 -2.82%, CCN1CCN(CC(=O)Nc2ccc3c(c2)OCO3)C(=O)C1=O 3.32%, COc1ccc(Nc2cc3n(c(=O)n2)CCc2cc(OC)c(OC)cc2-3)cc1 10.4%, CCN(CC)c1ccc(Nc2cc3n(c(=O)n2)CCc2cc(OC)c(OC)cc2-3)cc1 31.5%, CCOc1ccc(N2C(=O)/C(=C/c3ccccn3)SC2=S)cc1 9.29%, COc1ccc(N2CCN(C(=O)CCc3ccc(S(=O)(=O)NC(C)C)cc3)CC2)cc1 11.6%, CC(C)CC(=O)Nc1ccnn1C1CCN(C(=O)c2ccc(F)cc2Cl)CC1 0.42%, O=C(NNC(=O)c1ccco1)c1ccc(NS(=O)(=O)c2cccs2)cc1 9.88%, COc1ccc(NC(=O)c2sc(SCc3ccccc3)nc2N)cc1 1.41%, COc1ccc(NC(=O)c2sc(SC)nc2N)cc1 3.33%, CC(=O)Nc1ccc2nc(CN3CCN(CC=C(C)C)C(CCO)C3)ccc2c1 (configuration not stated) 5.4%, COc1ccc(C(=O)NNC(=O)C(=O)NC(C)c2ccccc2)cc1OC (configuration not stated) -0.06%, O=C(O)c1ccc2c(c1)C(c1ccccc1)OC2=O (configuration not stated) 11%, COc1ccccc1CC(=O)Nc1ccc(-c2nnc(-c3ccco3)o2)cc1 5.22%, CCOc1ccc(CCNC(=O)c2cccc(S(=O)(=O)N3CCCC3)c2)cc1OCC 2.19%, COc1ccc2c(c1)c(=O)oc1cc(O)ccc12 10.3%, COc1ccc2c(c1)oc(=O)c1ccccc12 2.39%, O=c1cc(O)c2ccc(O)cc2o1 4.04%, Cc1cc(=O)oc2cc(O)ccc12 17.8%, Clc1ccccc1N1CCN(Cc2c[nH]c3ccccc23)CC1 1.73%, O=C(Cn1nnc(-c2ccccc2)n1)Nc1ccccc1N1CCOCC1 -3.12%, COC(=O)c1ccc2c(c1)C(C)(C)C(/C=C/c1ccccc1O)=[N+]2C 21.7%, C[N+]1=C(/C=C/Nc2ccccc2Cl)C(C)(C)c2ccccc21 21.8%, O=C(NC1CCCCC1)c1sc(=S)n2c1[nH]c(=O)c1ccccc12 6.27%, O=C(NCc1ccco1)c1sc(=S)n2c1[nH]c(=O)c1ccccc12 23.2%, Cc1ccc(N(C(=O)c2csnn2)C(C(=O)NC2CCCCC2)c2ccccn2)cc1C (configuration not stated) 4.41%, Cc1ccc2ccccc2[n+]1CCCS(=O)(=O)[O-] 5.88%, [O-][n+]1c2ccccc2cc2ccccc21 3.6%, CCCCC[n+]1cccc2c3ccccc3ccc21 5.51%, CCCCCCCCCC[n+]1cccc2c3ccccc3ccc21 23.8%, CN(C)C(=O)c1ccc(-c2nnc(NCc3ccccc3)c3ccccc23)cc1 17.7%, CCOC(=O)c1c(S(=O)(=O)NCC(=O)Nc2ccc(F)cc2)c(C)n(C)c1C 2.6%, CCOc1ccccc1NC(=O)Cn1c(=O)c(OCC)nc2cnccc21 13.5%, COc1ccc(C2CC(=O)N3CN(c4ccccc4F)CSC3=C2C#N)cc1OC (configuration not stated) 51.3%, COc1ccc2ccccc2c1C1CC(=O)N2CN(C)CSC2=C1C#N (configuration not stated) 28.9%, CN1CSC2=C(C#N)C(c3cccc(OCc4ccccc4)c3)CC(=O)N2C1 (configuration not stated) 43.1%, COc1ccc(Br)cc1C1CC(=O)N2CN(Cc3ccccc3)CSC2=C1C#N (configuration not stated) 35% and 18.8%, Cc1cccc(C(=O)N2CC3(C)CC2CC(C)(C)C3)c1 (configuration not stated) 3.07%, O=C(c1cccc([N+](=O)[O-])c1)c1ccc2c(c1)OCCOCCOCCOCCO2 7.91%, Cc1cccc(N2CCN(C(=O)CCCn3c(=O)c4cccn4c4cccnc43)CC2)c1C 9.66%, CCN1CCN(C(=O)C2=CC(c3ccc(C)cc3)=NS(=O)(=O)N2C)CC1 16.5%, CCN1C(=O)N[C@@H](CCc2ccccc2)[C@@H](C(=O)OC)[C@H]1C 23.2%, COc1cccc(NC(=O)CSCC(=O)Nc2ccccc2)c1 13.8%, O=C(CN1CCCCC1)Nc1ccc(N2CCCCCC2)cc1 31.6%, CC(=O)Nc1ccc(N2CCCC2)cc1 0.723%, CC(=O)Nc1ccc(N2CCN(C(C)=O)CC2)cc1 27.6%, CCC(=O)Nc1ccc(N2CCCCC2)cc1 34.9%, CNC(=O)C12CC3CC(CC(Cl)(C3)C1)C2 11.2%, O=C(CC(C(=O)O)c1cccc(Br)c1)c1ccc(Cl)cc1 (configuration not stated) 9.51%, N#Cc1cccc2cnccc12 7.69%, Nc1cccc2cnccc12 3.43%, O=C(CSc1ccc(-c2ccccc2)nn1)c1cccs1 3.38%, Cc1nonc1OCCNCc1c(C(=O)N(C)C)nc2ccc(Cl)cn12 6.84%, S=c1[nH]nc(-c2ccc(Cl)cc2)n1/N=C/c1ccco1 35.9%, S=c1[nH]nc(-c2ccncc2)n1/N=C/C=C/c1ccco1 28.8%, O=C1OC(c2ccc(Cl)cc2)=N/C1=C\C=C\c1ccco1 58.1%, C(=C\c1ccco1)/C=N/n1cnnc1 21.7%, C(/C=C/c1ccco1)=N/N1CCN(c2ccccc2)CC1 7.94%, Cc1ccc(N/N=C/C=C/c2ccco2)cc1 12.9%, Cc1ccccc1-n1nc2c(c1NC(=O)c1ccc3c(c1)OCO3)CS(=O)(=O)C2 5.82%, CC(=O)Nc1ccc(N(C(=O)c2ccccn2)C(C(=O)NC2CCCCC2)c2ccc(F)cc2)cc1 (configuration not stated) 5.17%, Cc1ccc2[nH]c(=O)c(C(c3nnnn3C(C)(C)C)N(Cc3ccco3)CC3CCCO3)cc2c1 (configuration not stated) 9.73%, Cc1occc1C(=O)Nc1sc2c(c1C(N)=O)CCC(C(C)(C)C)C2 (configuration not stated) 16.6%, COc1cc(OC)c(N(C)S(=O)(=O)c2cccc(C(=O)OCc3c(C)noc3C)c2)cc1Cl 5.27%, Cc1ccc(N2C(=O)C3CCC(C)(C2=O)C3(C)C)cc1 (configuration not stated) 1.07%, O=C(Cn1cnc2ccccc2c1=O)Nc1nc2ccccc2s1 4.55%, Cc1nnsc1C(=O)N1CCCC(C(=O)c2ccc(C(F)(F)F)cc2)C1 (configuration not stated) -2.34%, Cc1cccc(OCC(=O)N2CCN(c3nnc(-c4ccccc4)c4ccccc34)CC2)c1 12.7%, CCn1cc(C(=O)NCC(C)C)c(=O)c2cc(F)c(N3CCN(C)CC3)cc21 15.3%, COc1cc(OC)cc(C(=O)NCC2CCCN(C(=O)c3csc(C(C)C)n3)C2)c1 (configuration not stated) 12.6%, Cc1ccc(COc2ccc(S(=O)(=O)N3CCCC3)cc2C(N)=O)cc1 4.61%, O=C(Nc1ccc(F)cc1)Oc1ccc[nH]c1=O 9.86%, COc1ccccc1N1CCN(C(=O)/C=C/c2ccc(C)cc2)CC1 9.93%, CCc1ccc2[nH]c(=O)c(CN(CC3CCCO3)C(=S)NCc3ccco3)cc2c1 (configuration not stated) 10.7%, O=C(CSc1n[nH]c(=O)n1Cc1ccco1)Nc1ccccc1Cl 12.1%, N=c1n(CCO)c2ccccc2n1CCN1CCCCC1 6.21%, COc1ccc(N2C(=O)c3ccccc3NC23CCCC3)cc1 5.28%, COc1ccc(N2C(=O)c3ccccc3NC23CCCCC3)cc1 -1.05%, O=C(/C(=C(\[O-])c1ccccc1)[n+]1ccc2ccccc2c1)c1ccc([N+](=O)[O-])cc1 15%, O=[N+]([O-])c1cccc(S(=O)(=O)c2cccc([N+](=O)[O-])c2)c1 3.63%, CCC(C)N(C(=O)CSc1nnc(-c2ccco2)n1C)C1CCS(=O)(=O)C1 (configuration not stated) 13.2%, CCc1nc2nc(C)c(NS(=O)(=O)c3ccc(C)c(C)c3)c(=O)n2[nH]1 4.17%, O=C(Oc1ccc(-c2nnco2)cc1)C1CCN(C(=O)c2ccc(F)cc2)CC1 5.55%, COC(=O)N/C(C)=C1/NC(=O)c2ccccc2C(c2ccccc2)N1 (configuration not stated) 6.67%, O=C(O)c1ccc2c(=O)n3c(nc2c1)/C(=C/c1ccc(Cl)c(Cl)c1)CC3 24.8%
